# NLRP3 yeast inh: NALP3 inhibition in yeast; inhibition, % at 10 µM; actives 0.39% (n = 330,000); Yeast reconstituted NLRP3/ASC/caspase-1, beta-gal luminescence, 24 h;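 active = inhibition of 50% or more; inactive = inhibition below 50%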;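 also: plate controls were induced DMSO wells for no effect and uninduced yeast grown without galactose for full effect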
# TIM10 inh: growth inhibitors of TIM10 yeast strain; AID 463195; inhibition, % at 10 µM; S. cerevisiae TIM10 strain growth, BacTiter-Glo luminescence, 24 h; actives 1.4% (n = 330,000);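 active = inhibition of 40% or more at the single tested concentration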;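 also: wild-type TIM10 isogenic control strain grown at permissive 25 °C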
# tim10-1 inh: tim10-1 yeast growth inhibition; S. cerevisiae tim10-1 ts strain growth, BacTiter-Glo, 24 h; inhibition, % at 20 µM; actives 2.2% (n = 330,000); AID 463190;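 active = inhibition of at least 40%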;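 also: mutant grown at 25 °C; 0% = DMSO wells with yeast and 100% = wells holding no yeast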
# tim23-1 inh: growth inhibitors of tim23-1 mutant yeast; S. cerevisiae tim23-1 growth, BacTiter-Glo luminescence, 24 h; inhibition, % at 20 µM; actives 1.3% (n = 330,000); AID 463212;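 active = growth inhibition of the mutant yeast at or above 50%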;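 also: temperature-sensitive mutant grown at 25 °C; plate controls were DMSO-treated mutant yeast for no effect and medium wells lacking yeast for full effect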
# SKKanGAS inh: blocks kanamycin growth of S. pyogenes SKKanGAS strain | actives 1.3% (n = 300,000) | inhibition, % at 7.5 µM | BacTiter-Glo, 6 h;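 active = mean replicate score, as percent of positive control median, at least 50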;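 also: strain carries kanamycin resistance gene driven by streptokinase promoter and grows in 40 µg/ml kanamycin; loss of luminescence reflects streptokinase promoter inhibition or plain growth inhibition; 0% = median of DMSO wells and 100% = positive control at its reference dose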
# tim23-1 conf: tim23-1 yeast growth inhibition, confirmed | shares compounds with tim23-1 inh | actives 83% (n = 4,400) | inhibition, % at 20 µM | S. cerevisiae tim23-1 growth, BacTiter-Glo luminescence, 24 h | AID 463218;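 active = inhibition above about 39% in either of two replicate wells at 20 µM, limit read from the data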;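 also: temperature-sensitive tim23-1 mutant grown at 25 °C; 0% = DMSO wells with yeast and 100% = medium wells without yeast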
# Numbers without * were called inactive; · = no result given; ! = not confirmed by another sample. The list is not random: actives were taken first. Their share in the collection is about 4.6%.
SMILES,NLRP3 yeast inh,TIM10 inh,tim10-1 inh,tim23-1 inh,SKKanGAS inh,tim23-1 conf
O=C(NCc1nc(-c2ccc(C(F)(F)F)cc2)no1)Nc1ccc(OC(F)(F)F)cc1,26,24,36,25,24,·
Cc1ccc(/C=C2\SC(=S)N(CC(=O)Nc3cccnc3)C2=O)cc1,-5,-38,1,-17,3,·
COc1ccc2ccccc2c1/C=N\NC(=O)c1ccc(C)s1,28,21,9,51*,·,38
CNC(=S)N/N=C/c1ccc(-c2ccc(C(=O)O)cc2)o1,2,28,31,50*,28,44*
CCOC(=O)c1c(-c2ccccc2)oc2ccc(O)cc12,18,19,13,59*,4,56*
COc1ccccc1C(=O)Nc1c(C)cc(Br)cc1C,33,18,36,46,1,·
CCCN(Cc1nnc(-c2ccccc2Cl)o1)C(=O)c1cccc(S(=O)(=O)N2CCOCC2)c1,9,7,7,17,0,·
COc1ccc(C(=O)C2CCCN(C(=O)Cc3c(C)noc3C)C2)cc1OC (centres undefined),15,-1,3,10,3,·
O=C(Nc1ccc(F)c(Cl)c1)C1CC2CCC1C2 (centres undefined),-5,37,22,61*,-16,68*
O=C(CN1CCN(C(C(=O)Nc2ccc(F)cc2)c2ccccc2)CC1)NC1CC1 (centres undefined),23,-5,-9,0,·,·
COc1ccc(S(=O)(=O)Nc2cccc3c2O[C@H](CN(C)C(=O)Nc2ccc4c(c2)OCO4)[C@@H](C)CN([C@H](C)CO)C3=O)cc1,-5,7,2,9,·,·
CCC(C)Sc1ccc(-c2nc3cc(C)ccn3c2NC2CCCCC2)cc1 (centres undefined),16,32,24,56*,·,47*
Cc1cccc(C2=NN(c3ccccc3)[C@H](CO)[C@H]2c2ccc(Cl)cc2)c1,·,4,20,51*,·,38
COc1ccccc1[C@H]1C(c2cccc(Cl)c2)=NN(c2ccccc2)[C@@H]1CO,·,12,20,56*,·,40*
CCN(CC(=O)Nc1ccc2c(c1)OCCO2)C(=O)c1ccc([N+](=O)[O-])s1,12,9,4,11,·,·
CN(c1ccc(O)cc1)S(=O)(=O)c1ccc2ccccc2c1,45,2,-13,51*,0,45*
CN(C(=O)c1ccco1)c1nnc(C23CC4CC(CC(C4)C2)C3)s1,18,12,20,55*,1,59*
Cc1ccc(-c2c3c(nc4sc(C(N)=O)c(N)c24)CCCC3)o1,-2,2,36,50*,7,48*
CC(=O)NC(c1ccc(C(C)C)cc1)c1ccc2cccnc2c1O (centres undefined),18,-30,9,58*,11,60*
O=C(O)CCn1c(SCCc2ccccc2)nc2ccccc21,12,-4,-9,2,-2,·
Cc1ccc(NC(=O)COC(=O)c2ccccc2Nc2ccccc2)cc1,15,5,-5,11,1,·
CC(C)(C)c1ccc(OCCCn2ccnc2)cc1,11,6,11,11,-1,·
CN(C)c1ccc(/C=N/n2c(C3CCCCC3)n[nH]c2=S)cc1,28,9,14,50*,10,33
COC(=O)[C@H](C)N(Cc1ccc(Cl)c(Cl)c1)S(=O)(=O)CCN1CCN(c2ccccc2)CC1,·,6,12,41,·,·
COc1ccc(/C=C/C(=O)c2cc(Br)ccc2O)cc1OC,14,22,20,18,-4,·
SMILES,NLRP3 yeast inh,TIM10 inh,tim10-1 inh,tim23-1 inh,SKKanGAS inh,tim23-1 conf
COc1ccc(CCCC(=O)N/N=C/c2ccc(C)cc2)cc1,34,0,31,56*,8,51*
Cc1ccc(S(=O)(=O)N(C)CC(=O)O/N=C(\N)c2ccccn2)cc1,0,0,16,15,-4,·
Cc1csc2c(N3CCN(C(=S)Nc4ccc(C(F)(F)F)cc4)CC3)ncnc12,22,26,25,55*,35,46*
O=C(c1ccc(CS(=O)Cc2ccc(Cl)cc2)o1)N1CCN(c2ccc(F)cc2)CC1 (centres undefined),0,7,30,18,9,·
Cc1nc(Nc2ccc(O)cc2)c2c3c(sc2n1)CCCC3,14,22,17,52*,12,45*
S=c1[nH]cc(-c2ccc(Cl)cc2)n1Cc1ccccc1,39,21,29,-14,4,·
CCCOc1ccc(NC(=O)c2c(-c3ccccc3)noc2C)cc1,9,-2,7,2,0,·
COc1cn(-c2ccccc2)nc1C(=O)Nc1ccc(C)cc1,26,30,-51,50*,-8,39
Oc1ccccc1-c1cc(-c2ccc(F)cc2)n[nH]1,20,25,39,68*,1,61*
CCOc1ccc(C(C(=O)NC2CCCC2)N(C(=O)c2snc(C(N)=O)c2N)c2cccc(O)c2)cc1 (centres undefined),5,-2,12,16,-1,·
Cc1ccc(NC(=O)CN2C(=O)NC3(CCCc4ccccc43)C2=O)c([N+](=O)[O-])c1 (centres undefined),12,-1,3,-5,6,·
Oc1ccc(Cl)cc1C=Nc1ccc2c3c(cccc13)CC2,31,27,14,63*,-2,62*
COc1cccc(C(=O)C(C#N)=C(SC)SC)c1,-7,38,14,60*,2,77*
Cc1ccc(-c2csc(NC(=O)c3ccccc3Cl)c2C(=O)O)cc1,22,16,19,64*,11,-24
COc1ccc(Nc2cc(Nc3ccccc3)ncn2)cc1,3,-11,6,4,-4,·
Cc1ccc(C(=O)NNc2ncnc3c2cnn3C)cc1,0,10,0,10,3,·
COc1ccc(CNC(=O)C2CCN(S(=O)(=O)c3cccc4nsnc34)CC2)cc1,4,-15,-7,-7,4,·
CC(=O)n1cc(N(C(=O)CCl)c2ccc(C)cc2)c2ccccc21,12,22,35,69*,-5,36
O=C(OCC(=O)N1CCOCC1)c1ccc(Br)cc1,9,8,-25,1,16,·
CC1(c2ccccc2Cl)NC(=O)N(CC(=O)c2ccc3c(c2)OCO3)C1=O (centres undefined),20,-1,6,1,1,·
COc1ccc(N=C(C)C2=C(O)COC2=O)cc1,17,-15,-11,96*,-3,5
N#C/C(=C\c1cccnc1)c1ccc([N+](=O)[O-])cc1,37,28,34,55*,2,36
O=C(Nc1ccc(Cl)c(Cl)c1)Nc1ccon1,-3,24,29,53*,67*,48*
N#Cc1ccccc1Sc1ccccc1C(=O)Nc1ccc2ccccc2c1,9,27,26,17,-3,·
O=C(On1c(-c2ccccc2)nc2ccccc2c1=O)c1ccco1,35,33,15,75*,1,57*

# Bioassay records: PubChem BioAssay, several laboratories
